TIM10 inh: growth inhibitors of isogenic TIM10 control yeast, primary screen, counter-screen for tim10-1 yeast inhibitor project, luminescence, uHTS; 330,000 compounds, 1.4% hits; AID 463195, 2010; inhibition, % at 10 µM; S. cerevisiae TIM10 strain growth, BacTiter-Glo luminescence, 24 h;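 active = inhibition of 40% or more at the single tested concentration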;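 note: wild-type TIM10 isogenic control strain grown at permissive 25 °C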
tim23-1 inh: growth inhibitors of tim23-1 mutant yeast, primary screen, luminescence, uHTS; S. cerevisiae tim23-1 growth, BacTiter-Glo luminescence, 24 h; inhibition, % at 20 µM; 330,000 compounds, 1.3% hits; AID 463212, 2010;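 active = growth inhibition of the mutant yeast at or above 50%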;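 note: temperature-sensitive mutant grown at 25 °C; plate controls were DMSO-treated mutant yeast for no effect and medium wells lacking yeast for full effect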
PfHsp90 set2: growth inhibition of PfHsp90-expressing yeast, primary screen, antimalarial PfHsp90 inhibitor project, S. cerevisiae, BacTiter-Glo luminescence, single point, set 2; inhibition, % at 9.4 µM; 310,000 compounds, 0.32% hits; BacTiter-Glo ATP, 48 h; yeast lacking PDR1 and PDR3 efflux regulators;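 active = every replicate shows inhibition above about 80%, whatever the replicate mean, limit read from the data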;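 note: 0% = DMSO neutral controls and 100% = 20 µM radicicol positive controls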
tim10-1 inh: growth inhibitors of tim10-1 mutant yeast, primary screen, luminescence, uHTS; S. cerevisiae tim10-1 ts strain growth, BacTiter-Glo, 24 h; inhibition, % at 20 µM; 330,000 compounds, 2.2% hits; AID 463190, 2010;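 active = inhibition of at least 40%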;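 note: mutant grown at 25 °C; 0% = DMSO wells with yeast and 100% = wells holding no yeast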
SKKanGAS inh: S. pyogenes SKKanGAS growth inhibitors in kanamycin, primary screen, streptokinase expression inhibitor project, SKKanGAS strain, BacTiter-Glo luminescence; inhibition, % at 7.5 µM; 6 h; AID 1662, 2009; 300,000 compounds, 1.3% hits;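 active = mean replicate score, as percent of positive control median, at least 50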;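 note: strain carries kanamycin resistance gene driven by streptokinase promoter and grows in 40 µg/ml kanamycin; loss of luminescence reflects streptokinase promoter inhibition or plain growth inhibition; 0% = median of DMSO wells and 100% = positive control at its reference dose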
EBI2 block: EBI2 receptor antagonists, beta-arrestin recruitment, primary screen, cell-based, luminescence, 7a,25-OHC stimulation, uHTS; inhibition, % at 5 µM; 360,000 compounds, 0.81% hits; 7a,25-OHC stimulated; in the data active = inhibition above about 38%;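 note: enzyme fragment complementation signal reports receptor beta-arrestin coupling in cells; 0% = agonist plus DMSO wells and 100% = wells without agonist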
Target sequence (P32249 whole entry, looked up, the tested form may be a part): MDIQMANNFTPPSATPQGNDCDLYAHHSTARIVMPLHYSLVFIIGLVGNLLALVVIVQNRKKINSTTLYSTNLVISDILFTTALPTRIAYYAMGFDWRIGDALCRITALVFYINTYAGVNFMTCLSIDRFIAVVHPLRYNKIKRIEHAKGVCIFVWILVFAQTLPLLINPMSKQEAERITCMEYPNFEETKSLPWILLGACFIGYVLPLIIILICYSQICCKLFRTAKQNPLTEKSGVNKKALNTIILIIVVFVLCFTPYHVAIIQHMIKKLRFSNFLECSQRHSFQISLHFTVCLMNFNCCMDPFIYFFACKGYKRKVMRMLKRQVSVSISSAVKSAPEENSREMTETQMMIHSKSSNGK
tim10-1 confirm: growth inhibitors of tim10-1 mutant yeast, confirmation, single concentration, luminescence, S. cerevisiae. inhibition, % at 20 µM. S. cerevisiae tim10-1 ts strain growth, BacTiter-Glo, 24 h. shares compounds with tim10-1 inh. 7,400 compounds, 56% hits;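 active = inhibition of yeast growth at or above a set limit in either of two repeat tests at 20 µM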;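 note: tim10-1 mutant grown at permissive 25 °C to find synthetic lethal compounds; 0% = DMSO yeast wells and 100% = medium wells without yeast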
An asterisk follows results filed as active; x = no result given. Rows were chosen to be rich in hits. Some 4.7% of all compounds tested hit in one or more screens of this group.

SMILES | TIM10 inh | tim23-1 inh | PfHsp90 set2 | tim10-1 inh | SKKanGAS inh | EBI2 block | tim10-1 confirm
O=C(NC(=S)NCc1ccco1)c1ccc([N+](=O)[O-])cc1 | 10.9 | 47.8 | -8.9 | 23.8 | x | -11.8 | x
CCNc1ccc(C(=O)NN=C2CCCC2)cc1[N+](=O)[O-] | -12.0 | 3.6 | 24.2 | -0.7 | 1.4 | -4.1 | x
CCc1ccc(NC(=O)CC2C(=O)N(c3cccc(C)c3)C(=O)N2C2CC2)cc1 (centres undefined) | 11.9 | 18.6 | -20.1 | 20.3 | 3.3 | -1.1 | x
C=C1CCC[C@]2(C)C[C@H]3OC(=O)C(CNCCN(C)C)[C@H]3CC12 (some centres undefined) | 16.3 | 33.3 | -26.0 | 45.7* | -2.1 | -10.2 | 43.7*
CC(C)(C)NC(=O)C(c1ccncc1)N(Cc1ccco1)C(=O)c1ccc(-c2ccccc2)[nH]1 (centres undefined) | 25.0 | 35.2 | x | 52.2* | -4.0 | -1.6 | 41.9*
Cc1c(NC(=O)c2cccc(NC(=O)COc3ccc(C#N)cc3)c2)c(=O)n(-c2ccccc2)n1C | 0.5 | 2.5 | -25.2 | 4.3 | x | -16.9 | x
O=c1c2ccccc2n(Cc2cccc(F)c2)c(=O)n1C1CCCC1 | 25.3 | 33.1 | 10.4 | 35.4 | 30.4 | 6.1 | x
CCC(C)OC(=O)C[N+](C)(C)CCOC1CC2CCC1(C)C2(C)C (centres undefined) | 2.5 | 9.6 | -10.4 | 41.2* | 6.4 | 2.9 | -4.5
Cc1nn(-c2ccc(Cl)cc2)c2[nH]c(CCl)cc(=O)c12 | 31.2 | 47.0 | -27.9 | 62.5* | 9.6 | 3.0 | 31.8*
Cn1ncc2c(Nc3cccc(Cl)c3)nc(Nc3cccc(Cl)c3)nc21 | 17.6 | 42.6 | 107.6* | 54.0* | 100.0* | 7.8 | 45.3*
COC(=O)c1ccccc1NC(=O)c1sc(=S)n(C)c1N | 35.0 | 30.2 | -21.8 | 46.1* | -6.7 | 14.6 | 22.4
Cc1nn(-c2ccccc2)c(Cl)c1C(=O)N1CCN(c2ncnc3c2cnn3-c2ccccc2)CC1 | 23.8 | 23.0 | -11.3 | 40.6* | 18.0 | -67.0 | 32.0*
CCN(CC(=O)Nc1ccccc1C(F)(F)F)C(=O)c1ccccc1OCc1ccc(F)cc1 | x | x | 17.3 | x | x | 10.3 | x
CCn1c2c(c3cc(OCC(C)C)ccc31)CCCC2=O | -5.6 | 16.7 | -28.4 | -6.4 | -7.7 | 7.6 | x
CCOC(=O)c1c(C)[nH]c(=S)c(C#N)c1-c1ccc(Cl)cc1 | 20.7 | 35.8 | -17.3 | 54.4* | 17.3 | -4.7 | 27.6
Cc1cc2c(sc3c(C)ccc(C)c32)c(C)n1 | 14.1 | 45.1 | -5.7 | 48.5* | -11.5 | 9.7 | 18.4
CC1CCC(NC(=O)c2cc3c(=O)n(C)c4ccccc4c3n2C)CC1 (centres undefined) | 20.9 | 26.7 | x | 40.1* | -5.8 | -5.3 | 28.6
Cc1ccc2occ(/C=C/C(=O)c3ccccc3O)c(=O)c2c1 | 17.3 | 37.6 | -30.1 | 47.7* | -6.2 | 23.0 | 33.4*
Cn1ncc(Cl)c1C(=O)N1CCN(c2ncccn2)CC1 | -15.1 | 5.7 | -12.6 | 13.1 | -1.2 | 0.3 | x
COc1ccc2cc(/C=C3\SC(=S)NC3=O)c(N3CCOCC3)nc2c1 | 36.3 | 44.8 | -41.4 | 42.0* | 39.7 | -0.6 | 39.2*
COc1ccc(S(=O)(=O)N2CCN(Cc3ccccc3)CC2)cc1 | 12.2 | 40.7 | 11.3 | 47.5* | -1.8 | -6.2 | 31.0
CCOC(=O)c1ccc([N+](=O)[O-])c(CS(=O)(=O)c2ccc(Cl)cc2)c1 | 10.4 | 37.4 | 5.7 | 27.0 | 0.0 | 13.3 | x
O=C(NCCc1csc(-c2ccc(Cl)cc2)n1)c1ccco1 | -6.3 | 23.4 | 4.3 | 43.2* | -6.7 | 4.9 | 12.1
COc1ccc(COC(=O)Nc2cc3c(C(F)(F)F)nn(C)c3s2)cc1 | 14.4 | 12.3 | -2.7 | 43.8* | 4.4 | 10.8 | 26.2
COC(=O)c1ccccc1NC(=O)COc1ccc(S(=O)(=O)NC(C)C)cc1 | 21.4 | 28.0 | 2.1 | 13.8 | -9.4 | 2.9 | x
